The values that follow are results of earlier work, collected in PubChem BioAssay AID977610.

The whole screen tested about 3,600 compounds, of which about 3,600 (100%) were called active. Cut-off not given; nearly all actives show Ki up to about 18000 µM. So high a share suggests a set chosen from earlier hits. The list shows a part of the results.

This data set can be described thus: PubChem AID 977610. The following applies: PDB protein-ligand complexes, literature Ki.

`C[C@H](O[P+](O)(O)O)C(=O)O`: the Ki (protein: PHOSPHO-2-DEHYDRO-3-DEOXYHEPTONATE ALDOLASE DAH7PS, PDB entry 4umc) was 360 µM (active).

As for `C[C@@H](O[P+](O)(O)O)C(=O)O`, under “protein: PHOSPHO-2-DEHYDRO-3-DEOXYHEPTONATE ALDOLASE DAH7PS, PDB entry 4umb”, the Ki is 99 µM (active).

As to H-RLPTSII-OH, the Ki (protein: CFTR Associated Ligand (CAL) PDZ domain, PDB entry 4jof) was 68 µM (active).

On to H-SRFPTSII-OH, for which the Ki (protein: CFTR Associated Ligand (CAL) domain, PDB entry 4joj) is 110 µM (active).

Consider H-NSRYPTSII-OH, for which the Ki (protein: CFTR Associated Ligand (CAL) PDZ domain, PDB entry 4jok) is 85.3 µM (active).

As for H-SRVPTSII-OH, the Ki (protein: CFTR Associated Ligand (CAL) PDZ domain, PDB entry 4jog) is 190 µM (active).

Turning to `CC(C)(C)NC(=O)[C@@]1(c2c(C(=O)O)[nH]c3cc(Cl)ccc23)N2C(=O)[C@]21c1ccc(OCc2ccc(Cl)cc2)cc1`, for the setting “protein: E3 ubiquitin-protein ligase Mdm2, PDB entry 4mdn”, the Ki was 0.6 µM (active).

Take `CC(C)(C)NC(=O)[C@@H]1C[C@@H]2CCCC[C@@H]2CN1C[C@@H](O)[C@H](C[C@@H]1C=CCCC1)NC(=O)[C@H](CC(N)=O)NC(=O)C1=CCc2ccccc2N1`: the Ki (protein: Protease PRG48T/L89M, PDB entry 4qgi) is 125 µM (active).

For `Nc1nc2c(ncn2CC(COC[P+](O)(O)O)COC[P+](O)(O)O)c(=O)[nH]1`, under “protein: hypoxanthine-guanine phosphoribosyltransferase, PDB entry 4ijq”, the Ki is 0.03 µM (active).

Consider `Nc1nc2c(ncn2[C@H]2CCN(C(=O)C[P+](O)(O)O)C2)c(=O)[nH]1`, for which, where the note is “protein: Xanthine phosphoribosyltransferase, E. coli XGPRT, PDB entry 4jit”, the Ki is 0.23 µM (active).

`Nc1nc2c(ncn2[C@H]2CN(C(=O)C[P+](O)(O)O)C[C@H]2O)c(=O)[nH]1`: the Ki (protein: Xanthine phosphoribosyltransferase, E. coli XGPRT, PDB entry 4jls) was 2.2 µM (active).

`O=C(O)CC1(CC(=O)N2CCN(C(c3ccccc3)c3ccccc3)CC2)CCCC1`: the Ki (protein: Dehydrosqualene synthase, PDB entry 3tfn) was 0.27 µM (active).

Regarding `CO[C@H]1CC[C@H](OC)[C@@H](NC(=O)CN2CCN(Cc3ccc4c(c3)OCO4)CC2)C1`, the inhibition constant Ki (protein: E. coli beta-Glucuronidase, PDB entry 4jhz) is 0.957 µM (active).

`NCCCC[C@H](NC(=O)Cc1ccc(Cl)c(Cl)c1)C(=O)N[C@@H](CCCCN)C(=O)NCC1CCC(NC(N)N)CC1` (stereo partly drawn): the Ki (protein: SERINE PROTEASE SUBUNIT NS2B, SERINE PROTEASE NS3, PDB entry 2yol) was 0.13 µM (active).

With `Cn1nc(N)c2c[n+]([C@@H]3O[C@H](CO[P+](O)(O)O)[C@@H](O)[C@H]3O)c3nc[nH]c1c23`, the Ki (protein: Deoxyribonucleoside 5'-monophosphate N-glycosidase (D69N mutation), PDB entry 4fyh) was 14 µM (active).

`N#Cc1cccc(Cn2cc(NC(=O)c3n[nH]c4ccccc34)cn2)c1`: the Ki (protein: Tyrosine-protein kinase ITK, PDB entry 4pp9) is 0.043 µM (active).

As for `CCc1[nH]c2nc(Oc3cncnc3)nc(N3C[C@@H]4C(N)[C@@H]4C3)c2c1Cl` (stereo partly drawn), under “protein: DNA gyrase subunit B, PDB entry 4gee”, the Ki was 0.001 µM (active).

Regarding `COc1ccc(OCCN2C[C@H]([C@H](O)CO)[C@H]3CCC[C@@H](C2=O)N3S(=O)(=O)c2cc(Cl)cc(Cl)c2)cc1OC`, the Ki (protein: Peptidyl-prolyl cis-trans isomerase FKBP51, PDB entry 4w9p) was 0.016 µM (active).

For `COc1ccc(OCCN2C[C@H]([C@@H](O)CO)[C@H]3CCC[C@@H](C2=O)N3S(=O)(=O)c2cc(Cl)cc(Cl)c2)cc1OC`, under “protein: Peptidyl-prolyl cis-trans isomerase FKBP51, PDB entry 4w9o”, the Ki is 0.017 µM (active).

For `O=C(O)c1cc2[nH]c3ccccc3c2cc1Cl`, where the note is “protein: E. coli sliding clamp, DNA polymerase III subunit beta, PDB entry 4n99”, the Ki is 216 µM (active).

As for `Cc1ccc(CSc2nc3c(c(=O)[nH]2)CCC3)cc1`, the Ki (protein: Matrix metalloproteinase-13, PDB entry 4l19) is 0.8 µM (active).

`O=c1ccn([C@@H]2O[C@H](CO)[C@@H](O[P+](O)(O)O)[C@H]2O)c(=O)[nH]1`: the Ki (protein: bovine seminal ribonuclease, PDB entry 1n3z) was 63.2 µM (active).

In the case of `Cc1cc(=O)[nH]c(=O)n1[C@@H]1O[C@H](CO[P+](O)(O)O)[C@@H](O)[C@H]1O`, the Ki (protein: Orotidine 5'-phosphate decarboxylase, PDB entry 3wjw) is 134 µM (active).

With `N#C[C@H]1CC(=O)NC(=O)N1[C@@H]1O[C@H](CO[P+](O)(O)O)[C@@H](O)[C@H]1O`, the Ki (protein: Mt orotidine 5'-monophosphate decarboxylase (OMPDC) K72A mutant, PDB entry 2zz2) was 29 µM (active).

For `O=c1ccn([C@@H]2O[C@H](CO)[C@@H](O)[C@H](O)[C@H]2O)c(=O)[nH]1`, the Ki (protein: Glycogen phosphorylase, muscle form, PDB entry 3t3d) was 12.4 µM (active).

For `O=c1ccn([C@@H]2O[C@H](CO[P+](O)(O)O)[C@@H](O)[C@H]2O)c(=O)[nH]1`, the Ki was 220 µM (active) (protein: D312N mutant of human orotidyl-5'-monophosphate decarboxylase, PDB entry 3ex6); 330 µM (active) (protein: Mt orotidine 5'-monophosphate decarboxylase (OMPDC), PDB entry 3g1d); 210 µM (active) (protein: orotidine 5'-monophosphate decarboxylase from P.falciparum, PDB entry 2za3).

For the compound `O=c1cnn([C@@H]2O[C@H](CO[P+](O)(O)O)[C@@H](O)[C@H]2O)c(=O)[nH]1`, the Ki runs as follows: (protein: Methanothermobacter thermautotrophicus ODCase mutant K42A, PDB entry 1km3) 12.4 µM (active); (protein: orotidine 5'-monophosphate decarboxylase from Saccharomyces cerevisiae (D91N), PDB entry 3gdt) 0.064 µM (active).

For the compound `CC(C)(C)C(=O)N[C@@H](C(=O)NO)c1ccc(-n2cccn2)cc1`, for the setting “protein: M1 family aminopeptidase A-M1, PDB entry 4r5v”, the Ki was 0.7 µM (active).

With `CC(C)(C)OC(=O)N[C@H](C(=O)NO)c1ccc(-n2cccn2)cc1`, the Ki is 0.8 µM (active) (protein: M1 family aminopeptidase A-M1, PDB entry 4r5t) and 0.03 µM (active) (protein: M17 leucyl aminopeptidase A-M17, PDB entry 4r6t).

Broadly, the Ki is the equilibrium dissociation constant of an inhibitor or competing ligand from its target.
